Assay [1] can be described thus: Cellular Toxicity (caspase-3) H-4-II-E (AID 663).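 Further: cells exposed to compound for 16 hr before readout; 0% = DMSO basal and 100% = 100 µM tamoxifen.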 The conditions noted are these: Potency: caspase-3 activation. The procedure, abridged:
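Rat hepatoma H-4-II-E cells (1500/well) plated 5 hr, then exposed to compound titrations for 16 hr at 37 °C. Caspase-Glo 3/7 luminescence read after 20 min at RT; data normalized to DMSO and 100 uM tamoxifen, AC50 from Hill fits.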

A short description of assay [2]: Cellular Toxicity (caspase-3) Renal Proximal Tubule (AID 667).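 Further: cells exposed to compound for 16 hours at 37 °C before detection; 0% = DMSO basal and 100% = 10 µM staurosporine.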 The procedure, abridged: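 Luminescent caspase 3/7 signal from peptide-aminoluciferin cleavage measures apoptosis in freshly isolated rat kidney proximal tubule cells after 16 h compound exposure. Concentration-response data are normalized to DMSO and 10 uM staurosporine, and AC50 values come from Hill equation fits.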

Assay [3] concerns the target Cytochrome P450 3A4 (Homo sapiens) (UniProt P08684). The experiment in a line: qHTS Assay for Inhibitors and Substrates of Cytochrome P450 3A4 (AID 884). Further: nearly all actives have a fitted effect of over 50% in size. Further: potency means the concentration at half of the fitted maximal effect. The procedure, abridged: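 20 nM human CYP3A4 with 25 uM Luciferin-PPXE (at KM) in 200 mM KPO4, preincubated 10 min with compound; NADPH regeneration started a 60 min RT reaction. Luciferin detected by luminescence, normalized to 57 uM ketoconazole as full inhibition.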

A short description of assay [4]: MultiTox-Fluor Cytotoxicity Assay - LYMP1-002 - Dead Cells (AID 960). Further: nearly all actives have a fitted effect of over 60% in size. Further: potency means the concentration at half of the fitted maximal effect. An outline of the steps:
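Human lymphoblastoid cells (LYMP1-002), 2500/well in complete medium, were exposed to compounds for 16 hr at 37 C. Dead-cell protease activity was read as bis-AAF-R110 fluorescence (Ex/Em 485/520), normalized to DMSO and 15 uM tetraoctylammonium bromide; AC50 from Hill fits.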

Assay [5] can be described thus: Cell Viability - LYMP2-003 (AID 965).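 Further: cells exposed to compounds for 24 h before reading; 0% = DMSO only and full effect = 92 µM tetraoctylammonium bromide; nearly all actives have a fitted effect of over 50% in size.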 The procedure, abridged: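 CellTiter-Glo luminescence (cellular ATP) after 24 h compound exposure at 37 C in complete medium; 2500 cells/well, 5 h settling beforehand. Concentration-response fitted to standard Hill equation for AC50. Tetraoctylammonium bromide served as positive control.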
Assay [6] in a line: Cell Viability - LYMP2-005 (AID 967).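 Further: series mostly up to about 92 µM; plate controls were DMSO only for no effect and 92 µM tetraoctylammonium bromide control for full effect.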 The procedure, abridged:
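Steps: seed 2500 LYMP2-005 cells/well, incubate 5 h at 37 C, add compound, incubate 24 h at 37 C, add CellTiter-Glo, wait 30 min at RT, read luminescence. Concentration-response data fitted to Hill equation for AC50.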

Assay [7] in a line: Cell Viability - LYMP2-015 (AID 971).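 Further: 0% = DMSO only and full effect = 92 µM tetraoctylammonium bromide; nearly all actives have a fitted effect of over 55% in size.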 An outline of the steps:
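Human lymphoblastoid cells (2500/well) in complete medium were preincubated 5 hr at 37 C, then compound-treated 24 hr at 37 C. Intracellular ATP was read by CellTiter-Glo luminescence after 30 min at room temperature; AC50 came from Hill-equation concentration-response fits.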

Assay [8] in a line: Cell Viability - LYMP2-017 (AID 972). Further: series mostly up to about 92 µM; on the % scale 0 is the no-effect control and ±100 the full control effect; nearly all actives have a fitted effect of over 55% in size. An outline of the steps:
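Human lymphoblastoid cells (2500/well) were seeded in complete medium, held 5 hr at 37 C, then exposed to compounds for 24 hr at 37 C. Intracellular ATP was read by CellTiter-Glo luminescence after 30 min at room temperature, with AC50 values from Hill-equation fits.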

The nature of assay [9]: Cell Viability - LYMP2-007 (AID 979).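 Further: cells exposed to compound for 24 h before reading; 0% = DMSO only and the negative end = 92 µM tetraoctylammonium bromide; nearly all actives have a fitted effect of over 60% in size.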 An outline of the steps:
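Human lymphoblastoid cells (2500/well) were plated in complete medium, incubated 5 hr at 37 C, then exposed to compounds for 24 hr at 37 C. Intracellular ATP was read by CellTiter-Glo luminescence after 30 min at room temperature; AC50 from Hill fits.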

The nature of assay [10]: Cell Viability - LYMP2-014 (AID 983).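 Further: series mostly up to about 92 µM; plate controls were DMSO only for no effect and 92 µM tetraoctylammonium bromide for full effect; nearly all actives have a fitted effect of over 50% in size.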 The procedure, abridged: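 Human lymphoblastoid cells (2500/well) were pre-incubated 5 hr at 37 C, then exposed to compounds in complete medium for 24 hr at 37 C. Intracellular ATP was read by CellTiter-Glo luminescence after 30 min at room temperature; AC50 from Hill fits.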
Assay [11] in a line: Cell Viability - LYMP2-016 (AID 984). Further: on the % scale 0 is the no-effect control and ±100 the full control effect; nearly all actives have a fitted effect of over 55% in size. The procedure, abridged:
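qHTS, 1536-well: 2500 LYMP2-016 cells/well, 5 hr 37 C, compound added, 24 hr 37 C, CellTiter-Glo 30 min RT, luminescence. Tetraoctylammonium bromide positive control. AC50 via Hill fit.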

Assay [12] in a line: Cell Viability - LYMP2-024 (AID 988).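 Further: plate controls were DMSO only for no effect and 92 µM tetraoctylammonium bromide for full effect; nearly all actives have a fitted effect of over 60% in size.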 An outline of the steps: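 Human lymphoblastoid cells (2500/well) in complete medium were preincubated 5 hr at 37 C, then exposed to compounds for 24 hr at 37 C. Intracellular ATP was read by CellTiter-Glo luminescence; AC50 from Hill-equation fits of concentration-response data.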
Assay [13] is described as follows: qHTS assay for small molecule activators of the p53 signaling pathway (AID 651743; active means well fitted activation curve with a large enough effect in the signal ratio, not every such curve was filed as active; the % refers to the signal ratio; further: series mostly up to about 92 µM; % of control where 0% means no effect). The following applies: HCT-116 p53RE-bla, beta-lactamase FRET ratio, 16 h; activation: hits give high values. The procedure, abridged: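 HCT-116 p53RE-bla, 4,000 cells/well; 5 h settle; cpd/DMSO 16 h, 37 C; LiveBLAzer B/G 2 h RT; fluorescence intensity.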
On the technique in general: Quantitative high-throughput screening tests each substance at several concentrations.

The nature of assay [14]: qHTS assay for cell viability of HEK293 cells (AID 743288). Further: on the % scale 0 is the no-effect control and ±100 the full control effect; nearly all actives have a fitted effect of over 50% in size. The following applies: ATP luminescence (CellTiter-Glo), 18 h, hits give low values. An outline of the steps:
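Environmental chemicals tested in qHTS format against parental HEK293 cells; 18 h treatment, 37 C; read-out ATP luminescence (CellTiter-Glo), 30 min RT development.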

Assay [15] in a line: Cell Viability - HepG2 (AID 433; calls by dose curve;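 further: potency means the concentration at half of the fitted maximal effect; potency for ATP loss meaning cytotoxicity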). The conditions noted are these: qHTS. The procedure, abridged: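 ATP luminescence (CellTiter-Glo) after 40 h compound exposure, 37 °C, HepG2, 1500 cells/well, complete medium. Normalized: DMSO = basal, 100 uM tamoxifen = 100% inhibition. AC50 via standard Hill equation.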
A short description of assay [16]: Cell Viability - MRC5 (AID 434; calls by dose curve;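 further: potency means the concentration at half of the fitted maximal effect; potency reflects cytotoxicity seen as loss of intracellular ATP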). The following applies: MRC5 lung fibroblast viability, qHTS. An outline of the steps: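 MRC5 normal human lung fibroblasts, 1500 cells/well, exposed to compound for 40 hr at 37 C. Cellular ATP was read by CellTiter-Glo luminescence; data normalized to DMSO and 100 uM tamoxifen, with AC50 from Hill fits.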
Assay [17] is described as follows: MultiTox-Fluor Cytotoxicity Assay - LYMP1-003 - Live Cells (AID 962).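 Further: 0% = DMSO only and full loss = 92 µM tetraoctylammonium bromide; cytotoxic hits lower the live-cell protease signal.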 An outline of the steps: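 LYMP1-003 human lymphoblastoid cells (2500/well) in complete medium were preincubated 5 hr at 37 C, then exposed to compounds for 16 hr at 37 C. Live-cell protease cleavage of GF-AFC read by fluorescence (Ex/Em 405/510); AC50 from Hill fits.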
Assay [18] is described as follows: Cell Viability - LYMP1-002 - Assay at 40 hr (AID 994).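 Further: 0% = DMSO only and full inhibition = 92 µM tetraoctylammonium bromide; nearly all actives have a fitted effect of over 60% in size.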 An outline of the steps:
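Human lymphoblastoid cells, 2500/well in complete medium, were preincubated 5 hr at 37 C, then exposed to compounds for 40 hr at 37 C. Intracellular ATP was read by CellTiter-Glo luminescence after 30 min at room temperature; AC50 from Hill-equation fits.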

Assay [19] concerns the target Tumor necrosis factor (Homo sapiens) (UniProt P01375). The experiment in a line: qHTS assay to identify small molecules that stimulate Tumor Necrosis Factor-alpha (TNF-alpha) secretion (AID 651757; active means well fitted curve in the direction sought with a large enough effect in the signal ratio; the % refers to the signal ratio; further: 0% is about no effect). An outline of the steps:
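THP-1 cells were exposed to compounds for 17 hrs at 37 C, after which secreted TNF-alpha was measured by homogeneous HTRF (TR-FRET) using cryptate- and XL665-labeled anti-TNF-alpha antibodies, read after 3 hr at room temperature.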

Assay [20] in a line: qHTS assay for small molecule antagonists of the retinoid-related orphan receptor gamma (ROR-gamma) signaling pathway - cell viability counter screen (AID 720652; active means well fitted curve in the direction sought with a large enough effect in the repeat runs; an effect the other way counts as inactive or inconclusive;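 further: CHO reporter cells with doxycycline-induced ROR-gamma expression; series mostly up to about 92 µM; compound exposure lasted 16 hr before ATP read; on the % scale 0 is the no-effect control and ±100 the full control effect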). The procedure, abridged:
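Counter screen in CHO cells carrying TET-inducible ROR-gamma and an ROR response element-luciferase reporter; cells plated 5 hr, compound pinned, doxycycline added, then 16 hr at 37 C. Viability read as intracellular ATP by CellTiter-Glo luminescence.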

SMILES strings stand for the structures. “And” between values parts separate entries of the source, which are not always exact repeats. Identical values can stand only once. Unmarked numbers belong to inactive results. Records with an inconclusive call do not appear. The source made the active and inactive calls. Unless noted, the call rests on the fitted dose curve; in most records, active means well fitted curve in the direction sought with a large enough effect; inconclusive means small, poorly fitted or top-dose-only effect, or another doubt; inactive means no such curve, though single readings can be large; an effect the other way counts as inactive or inconclusive.

Cytochrome P450 3A4 (Homo sapiens), sequence (P08684 whole entry, looked up): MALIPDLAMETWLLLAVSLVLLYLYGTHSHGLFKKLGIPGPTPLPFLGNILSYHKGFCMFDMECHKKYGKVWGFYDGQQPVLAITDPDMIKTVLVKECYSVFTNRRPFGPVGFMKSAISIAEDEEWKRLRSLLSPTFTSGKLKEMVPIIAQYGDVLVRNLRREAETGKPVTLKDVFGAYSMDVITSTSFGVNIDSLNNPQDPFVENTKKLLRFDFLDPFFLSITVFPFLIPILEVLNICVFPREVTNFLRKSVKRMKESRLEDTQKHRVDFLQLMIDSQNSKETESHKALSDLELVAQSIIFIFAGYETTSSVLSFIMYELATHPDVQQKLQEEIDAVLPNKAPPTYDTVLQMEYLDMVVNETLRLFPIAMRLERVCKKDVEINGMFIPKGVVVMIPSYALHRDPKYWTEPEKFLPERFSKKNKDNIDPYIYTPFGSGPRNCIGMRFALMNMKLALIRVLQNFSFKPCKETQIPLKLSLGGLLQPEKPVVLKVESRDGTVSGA
Tumor necrosis factor (Homo sapiens), sequence (P01375 whole entry, looked up): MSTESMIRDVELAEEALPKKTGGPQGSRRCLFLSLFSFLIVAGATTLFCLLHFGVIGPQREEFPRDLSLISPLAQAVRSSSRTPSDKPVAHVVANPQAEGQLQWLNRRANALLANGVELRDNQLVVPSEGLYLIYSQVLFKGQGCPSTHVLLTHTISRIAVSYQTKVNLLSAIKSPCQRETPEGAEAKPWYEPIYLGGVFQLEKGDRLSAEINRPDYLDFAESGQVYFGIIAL

With `Nc1ccc(-c2ccc(N)c(Cl)c2)cc1Cl`, the Potency result in assay [1], in assay [5], in [6], in assay [7], in assay [8] and in assay [9] was “inactive” each time. Also, the Potency entry in assay [10], in assay [11] and in assay [12] was “inactive” throughout. The compound was called inactive in assay [2]. The Potency is 15.8 µM (active) in assay [3] and 25.1 µM (active) in assay [4]. For the same compound, the activation in assay [13] was 14% and 23.3%. Further, the max response in assay [14] was -8.22% and -17.1%.

Regarding `CCOC(=O)C1OC1(C)c1ccccc1` (stereo not given), the Potency in assay [15] and in [16] was more than 92 µM each time. The Potency result in [1], in assay [3], in assay [4], in [5], in assay [6] and in assay [7] was “inactive” in each case. Besides, the Potency result in [8], in assay [9], in assay [10], in [11], in assay [12] and in [18] was “inactive” each time. In addition, in assay [20], the Potency result is “inactive”. For the same compound, the result in [2], in assay [17] and in assay [19] was inactive. Moreover, the activation in assay [13] was -3.07%.

On to `Cc1ccc(N)c(N)c1`, for which the Potency in assay [15] and in assay [16] was more than 92 µM in each case. For the same compound, the Potency result in assay [1], in assay [4], in assay [10] and in assay [11] was “inactive” throughout. Also, the compound was classed as inactive in assay [2]. For the same compound, in assay [13], the activation is -0.898%. In [14], the max response was -20.1%.

`C=CCBr`: the Potency in assay [15] and in assay [16] was more than 92 µM throughout. In addition, the Potency entry in assay [1], in assay [3], in assay [5], in assay [6], in assay [7] and in [8] was “inactive” each time. The Potency result in assay [9], in assay [10], in assay [11], in [12], in assay [18] and in [20] was “inactive” in each case. Moreover, the outcome in [2], in assay [17] and in [19] was inactive. Besides, in [13], the activation is -2.4%. In addition, in [14], the max response was -2.53%.

With `Clc1ccccc1`, the Potency in assay [15] and in [16] was more than 92 µM each time. The Potency entry in [1], in assay [3], in assay [4], in assay [5], in [6] and in [7] was “inactive” each time. In addition, the Potency result in assay [8], in assay [9], in [11], in assay [12], in assay [18] and in assay [20] was “inactive” throughout. In addition, the result in assay [2], in assay [17] and in [19] was inactive. Also, the max response in assay [14] is 10.9%.

Turning to `BrCCc1ccccc1`, the Potency in assay [15] and in assay [16] was more than 92 µM each time. Moreover, the result in assay [2], in assay [17] and in assay [19] was inactive. For the same compound, the Potency result in [3], in assay [4], in assay [5], in assay [7], in assay [8] and in assay [9] was “inactive” each time. The Potency result in [10], in [11], in assay [12], in [18] and in assay [20] was “inactive” in each case. Also, in [13], the activation was -5.87%. In addition, in assay [14], the max response is -1.44%.

`Cc1ccc(N)cc1C`: the Potency in assay [15] and in [16] was more than 92 µM each time. The Potency entry in [1], in assay [3], in assay [4], in assay [5], in assay [6] and in [7] was “inactive” in each case. The Potency result in [8], in [9], in assay [10], in assay [11], in assay [12] and in assay [18] was “inactive” each time. Further, in assay [20], the Potency result is “inactive”. Further, the compound was classed as inactive in assay [2], in [17] and in [19]. Also, the activation in [13] is -1.62%. In addition, the max response in assay [14] is 0.786%.

For `Cc1coc2c1CCC(C)C2` (stereo not given), the Potency in assay [15] and in assay [16] was more than 92 µM each time. Also, the Potency result in assay [1], in [3], in [4], in assay [5], in [6] and in [7] was “inactive” throughout. Moreover, the Potency result in [8], in [9], in [10], in [11], in [12] and in assay [18] was “inactive” each time. Also, in assay [20], the Potency entry was “inactive”. For the same compound, the compound was called inactive in [2], in [17] and in assay [19]. Besides, the activation in assay [13] is -2.44%. Besides, the max response in [14] was 2.25%.

Take `O=NN1CCCCC1`: the Potency in assay [16] was more than 92 µM. Also, the Potency entry in assay [1], in assay [3], in assay [4], in [5], in [6] and in [7] was “inactive” each time. In addition, the Potency entry in assay [8], in assay [9], in [10], in [11], in assay [12] and in [18] was “inactive” in each case. In assay [20], the Potency entry was “inactive”. The outcome in [2], in assay [17] and in assay [19] was inactive. In [13], the activation is -2.94%. For the same compound, the max response in [14] was -2.6%.

As to `CCN(CC)N=O`, in assay [15], the Potency was more than 92 µM. The Potency entry in [1], in assay [3], in assay [4], in assay [5], in assay [6] and in [7] was “inactive” in each case. For the same compound, the Potency entry in assay [8], in assay [9], in [10], in assay [11], in assay [12] and in assay [18] was “inactive” throughout. In addition, in [20], the Potency entry was “inactive”. For the same compound, the result in assay [2], in assay [17] and in [19] was inactive. Further, in [13], the activation was -1.39%. Moreover, in [14], the max response was 1.5%.

For the origin of these results see PubChem BioAssay (NCATS).
